The values that follow come from publication PMC4081100, “A DNA-binding-site landscape and regulatory network analysis for NAC transcription factors in Arabidopsis thaliana”.

Assay in all cases: universal protein binding microarray (PBM); transcription factors of Arabidopsis thaliana; high values mean tight binding
Conditions in all cases: protein: recombinant; tags: GST; chain copies: 2; dsDNA, one strand shown

Experiment [1] deals with T1, GST-ANAC092(1-176) (Arabidopsis thaliana, UniProt Q9FKA0 1-176).
T1 sequence: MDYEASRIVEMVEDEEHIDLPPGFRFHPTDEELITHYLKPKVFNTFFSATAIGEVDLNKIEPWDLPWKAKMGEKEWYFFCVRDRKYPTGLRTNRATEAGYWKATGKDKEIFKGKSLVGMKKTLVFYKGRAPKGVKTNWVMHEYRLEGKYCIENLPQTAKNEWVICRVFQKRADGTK
The method in brief: (§1)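 GST-tagged NAC-domain, full-length or DNA-binding-domain proteins were induced in cells, with zinc acetate added for zinc-finger proteins. They were purified on glutathione–Sepharose 4B and quantified by A280 or anti-GST western blot. Each was applied at 200 to 500 nM final, in duplicate, to custom all-10-mer Agilent 4 × 180K arrays made double-stranded by primer extension, with gapped and ungapped 8-mers scored. Binding is the normalised enrichment score (E-score).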

Experiment [2] addresses GST-NTL6(1-168) (Arabidopsis thaliana, UniProt Q9SCK6 1-168). The method in brief: as §1
In experiment [3] the target is T2, GST-ANAC019 NAC domain (Arabidopsis thaliana, UniProt Q9C932 14-162).
T2 sequence: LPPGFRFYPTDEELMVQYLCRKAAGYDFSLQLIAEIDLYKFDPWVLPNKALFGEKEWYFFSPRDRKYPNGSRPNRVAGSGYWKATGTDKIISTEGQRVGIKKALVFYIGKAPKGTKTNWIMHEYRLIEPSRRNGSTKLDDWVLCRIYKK
The procedure, abridged:
as §1

Experiment [4] concerns the target T3, GST-ANAC055(1-171) (Arabidopsis thaliana, UniProt Q9LDY8 1-171).
T3 sequence: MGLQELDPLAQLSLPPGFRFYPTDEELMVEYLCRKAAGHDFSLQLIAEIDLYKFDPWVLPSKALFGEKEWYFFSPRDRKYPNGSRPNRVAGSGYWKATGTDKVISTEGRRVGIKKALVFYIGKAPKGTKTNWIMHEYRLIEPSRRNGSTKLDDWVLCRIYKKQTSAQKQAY
The method in brief: as §1

The target of experiment [5] is T4, GST-ATAF1 NAC domain (Arabidopsis thaliana, UniProt Q39013 7-158).
T4 sequence: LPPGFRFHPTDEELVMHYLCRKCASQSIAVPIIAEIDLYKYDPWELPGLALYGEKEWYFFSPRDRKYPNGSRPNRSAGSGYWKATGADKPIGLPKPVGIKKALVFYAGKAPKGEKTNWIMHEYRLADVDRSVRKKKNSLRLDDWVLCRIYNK
The procedure, abridged:
as §1

Experiment [6] deals with T5, GST-ANAC092(1-285) full length (Arabidopsis thaliana, UniProt Q9FKA0 1-285).
T5 sequence: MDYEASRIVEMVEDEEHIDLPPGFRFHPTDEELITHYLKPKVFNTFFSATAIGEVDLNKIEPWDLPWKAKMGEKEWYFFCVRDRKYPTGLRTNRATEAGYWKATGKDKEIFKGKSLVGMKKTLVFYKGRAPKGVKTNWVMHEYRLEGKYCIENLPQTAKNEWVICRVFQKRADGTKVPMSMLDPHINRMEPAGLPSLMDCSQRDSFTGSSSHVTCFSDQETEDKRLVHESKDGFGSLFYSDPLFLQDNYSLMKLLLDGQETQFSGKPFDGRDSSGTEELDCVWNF
The method in brief: as §1

The target of experiment [7] is T6, GST-NST2(1-184) (Arabidopsis thaliana, UniProt Q9M274 1-184).
T6 sequence: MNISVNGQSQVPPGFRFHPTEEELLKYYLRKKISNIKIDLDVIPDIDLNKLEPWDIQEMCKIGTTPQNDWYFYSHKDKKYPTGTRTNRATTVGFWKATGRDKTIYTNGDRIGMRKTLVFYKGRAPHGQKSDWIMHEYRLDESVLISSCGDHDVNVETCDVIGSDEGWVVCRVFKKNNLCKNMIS
The method in brief:
as §1

Experiment [8] concerns the target T7, GST-SND1(1-203) (Arabidopsis thaliana, UniProt Q9LPI7 1-203).
T7 sequence: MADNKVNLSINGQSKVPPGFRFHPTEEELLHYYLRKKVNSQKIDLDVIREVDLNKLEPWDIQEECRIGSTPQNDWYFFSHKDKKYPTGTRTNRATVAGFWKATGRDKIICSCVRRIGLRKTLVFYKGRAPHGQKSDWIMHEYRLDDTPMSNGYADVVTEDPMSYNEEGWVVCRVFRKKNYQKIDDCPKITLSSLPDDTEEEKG
The method in brief:
as §1

The target of experiment [9] is T8, GST-VND3 NAC domain (Arabidopsis thaliana, UniProt Q9FH59 12-162).
T8 sequence: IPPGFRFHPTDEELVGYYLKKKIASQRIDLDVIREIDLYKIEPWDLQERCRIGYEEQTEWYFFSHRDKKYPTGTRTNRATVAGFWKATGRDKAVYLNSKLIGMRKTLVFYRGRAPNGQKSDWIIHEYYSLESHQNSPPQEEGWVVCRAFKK
The procedure, abridged:
as §1

The target in experiment [10] is T9, GST-VND7 NAC domain (Arabidopsis thaliana, UniProt Q9C8W9 9-158).
T9 sequence: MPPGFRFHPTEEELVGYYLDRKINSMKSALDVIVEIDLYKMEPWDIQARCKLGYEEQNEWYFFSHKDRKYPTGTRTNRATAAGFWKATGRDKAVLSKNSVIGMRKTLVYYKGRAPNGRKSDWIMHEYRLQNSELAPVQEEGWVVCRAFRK
The procedure, abridged: as §1

Experiment [11] deals with T10, GST-NAP(1-166) (Arabidopsis thaliana, UniProt O49255 1-166).
T10 sequence: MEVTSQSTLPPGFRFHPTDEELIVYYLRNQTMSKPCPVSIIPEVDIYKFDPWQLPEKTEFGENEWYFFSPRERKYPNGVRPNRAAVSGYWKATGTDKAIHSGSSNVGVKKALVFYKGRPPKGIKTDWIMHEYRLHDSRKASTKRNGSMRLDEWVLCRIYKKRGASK
The procedure, abridged:
as §1

Experiment [12] addresses T11, GST-NTL8 NAC domain (Arabidopsis thaliana, UniProt Q9XIN7 14-156).
T11 sequence: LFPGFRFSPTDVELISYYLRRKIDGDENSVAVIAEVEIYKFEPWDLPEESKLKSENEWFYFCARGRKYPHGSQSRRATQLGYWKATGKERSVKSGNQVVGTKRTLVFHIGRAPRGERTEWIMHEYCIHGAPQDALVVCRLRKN
The method in brief: as §1

GST-NTL6(1-168), sequence (Q9SCK6 1-168): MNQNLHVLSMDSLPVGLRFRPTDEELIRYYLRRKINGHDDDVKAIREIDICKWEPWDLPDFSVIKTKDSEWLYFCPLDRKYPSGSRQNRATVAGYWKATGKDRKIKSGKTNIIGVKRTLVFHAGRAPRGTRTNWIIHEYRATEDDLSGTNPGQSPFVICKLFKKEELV

As to ACAAGTAA, the binding signal in experiment [1] was 0.41 E-score; in experiment [2] it was 0.25 E-score; in [3] it was 0.125 E-score; in experiment [4], 0.236 E-score; in [5] it was 0.238 E-score; in experiment [6], 0.439 E-score. The binding signal stood at 0.288 E-score in experiment [7], 0.257 E-score in experiment [8], 0.249 E-score in [9] and 0.0784 E-score in experiment [10].
Turning to AATTGCGT, the binding signal in experiment [1] is 0.451 E-score; in experiment [2] it was 0.0568 E-score; in experiment [3], 0.394 E-score; in experiment [4], 0.395 E-score; in experiment [5] it was 0.319 E-score; in experiment [6], 0.46 E-score. Also, the binding signal in experiment [11] turned out to be 0.432 E-score; in experiment [7] it was 0.294 E-score; in experiment [12], 0.0923 E-score; in experiment [8] it was 0.412 E-score; in experiment [9] it was 0.415 E-score; in experiment [10] it was 0.418 E-score.
GTTTCTTA: the binding signal came out at 0.226 E-score in [1]; 0.435 E-score in experiment [2]; 0.141 E-score in experiment [3]; 0.185 E-score in experiment [4]; 0.257 E-score in experiment [5]; 0.313 E-score in experiment [6]. Also, the binding signal in experiment [7] was 0.311 E-score; in experiment [12], 0.28 E-score; in [8], 0.33 E-score; in [9], 0.16 E-score; in experiment [10], 0.0761 E-score.
On to AACGTAAC, for which the binding signal amounted to 0.335 E-score in experiment [1]; 0.15 E-score in [2]; 0.15 E-score in experiment [3]; 0.212 E-score in experiment [4]; 0.253 E-score in experiment [5]; 0.37 E-score in [6]. Moreover, the binding signal worked out at 0.315 E-score in experiment [11]; 0.324 E-score in [7]; 0.143 E-score in experiment [12]; 0.419 E-score in [8]; 0.278 E-score in experiment [9]; 0.269 E-score in [10].
In the case of GAAGTAAA, the binding signal in [1] was 0.214 E-score; in [2], 0.409 E-score; in experiment [3] it was 0.0501 E-score; in experiment [4], 0.107 E-score; in experiment [5], 0.211 E-score; in [6], 0.305 E-score. Further, the binding signal in [7] turned out to be 0.224 E-score; in [12], 0.222 E-score; in experiment [8] it was 0.329 E-score; in experiment [9], 0.179 E-score; in experiment [10], 0.18 E-score.
In the case of ATTCCTTA, the binding signal in [1] turned out to be 0.103 E-score; in experiment [2] it was 0.486 E-score; in experiment [3] it was 0.0942 E-score; in [4], 0.114 E-score; in experiment [5], 0.126 E-score; in experiment [6] it was 0.115 E-score. Moreover, the binding signal came out at 0.224 E-score in experiment [7]; 0.237 E-score in experiment [12]; 0.306 E-score in experiment [8]; 0.0907 E-score in experiment [9]; 0.064 E-score in [10].
Regarding TAAGTTAA, the binding signal in experiment [1] was determined as 0.191 E-score; in experiment [2], 0.418 E-score; in experiment [3], 0.132 E-score; in experiment [4], 0.0747 E-score; in [5], 0.157 E-score; in [6], 0.3 E-score. The binding signal was 0.184 E-score in experiment [7], 0.297 E-score in experiment [8], 0.188 E-score in experiment [9] and 0.0557 E-score in [10].
For the sequence AAGGAAAT, the binding signal in [1] turned out to be 0.191 E-score; in [2] it was 0.384 E-score; in experiment [3], 0.147 E-score; in experiment [4], 0.0899 E-score; in experiment [5], 0.122 E-score; in [6] it was 0.163 E-score. Further, the binding signal in experiment [11] worked out at 0.06 E-score; in experiment [7] it was 0.15 E-score; in [12], 0.466 E-score; in [8], 0.258 E-score; in [9] it was 0.144 E-score; in [10] it was 0.0723 E-score.
Regarding ACGTAAGC, the binding signal in experiment [1] was determined as 0.42 E-score; in experiment [2], 0.133 E-score; in experiment [3], 0.453 E-score; in experiment [4], 0.406 E-score; in experiment [5] it was 0.352 E-score; in [6], 0.449 E-score. The binding signal in [11] was 0.428 E-score; in experiment [7], 0.298 E-score; in experiment [12] it was 0.205 E-score; in [8] it was 0.368 E-score; in [9] it was 0.437 E-score; in [10], 0.431 E-score.
As to AAGCAATC, the binding signal was determined as 0.384 E-score in experiment [1]; 0.324 E-score in experiment [2]; 0.21 E-score in experiment [3]; 0.0736 E-score in experiment [4]; 0.108 E-score in experiment [5]; 0.417 E-score in experiment [6]. Moreover, the binding signal in experiment [7] was 0.327 E-score; in [12] it was 0.264 E-score; in [8], 0.466 E-score; in [9], 0.152 E-score; in [10], 0.289 E-score.
ACGGAAAC: the binding signal was 0.325 E-score in experiment [1]; 0.205 E-score in experiment [2]; 0.412 E-score in experiment [3]; 0.388 E-score in experiment [4]; 0.209 E-score in [5]; 0.345 E-score in experiment [6]. For the same sequence, the binding signal in [11] came out at 0.305 E-score; in experiment [7], 0.242 E-score; in [12], 0.243 E-score; in [8] it was 0.191 E-score; in [9], 0.349 E-score; in experiment [10], 0.361 E-score.
Consider ATGACGTA, for which the binding signal came to 0.443 E-score in experiment [1]; 0.0683 E-score in [2]; 0.372 E-score in experiment [3]; 0.346 E-score in experiment [4]; 0.374 E-score in experiment [5]; 0.437 E-score in [6]. The binding signal in experiment [11] was determined as 0.404 E-score; in experiment [7], 0.317 E-score; in experiment [12], 0.098 E-score; in experiment [8], 0.446 E-score; in experiment [9], 0.437 E-score; in experiment [10] it was 0.386 E-score.
In the case of ATACGCAA, the binding signal in experiment [1] is 0.485 E-score; in experiment [2], 0.0867 E-score; in experiment [3], 0.429 E-score; in experiment [4], 0.397 E-score; in experiment [5], 0.336 E-score; in [6], 0.487 E-score. Further, the binding signal in experiment [11] is 0.459 E-score; in [7], 0.406 E-score; in experiment [12], 0.172 E-score; in experiment [8], 0.462 E-score; in experiment [9], 0.435 E-score; in experiment [10], 0.433 E-score.
Turning to ACGTTACT, the binding signal in experiment [1] was found to be 0.435 E-score; in experiment [2], 0.0863 E-score; in experiment [3], 0.287 E-score; in experiment [4], 0.155 E-score; in experiment [5], 0.282 E-score; in experiment [6], 0.439 E-score. Moreover, the binding signal in experiment [11] was determined as 0.249 E-score; in [7], 0.268 E-score; in [12], 0.233 E-score; in experiment [8] it was 0.434 E-score; in experiment [9], 0.259 E-score; in [10], 0.326 E-score.
